Experimental data reported in PubChem BioAssay AID1159580 (chemical genetic matrix, 2015).
Hit rate of the full screen: of about 5,500 compounds, about 2,000 (36%) were called active. About 18% were inconclusive and are not listed. The list shows a part of the results. Unmarked numbers belong to inactive results. No stated cut-off is given here; in the data, active means normalized growth mostly below about 0.91 (no sharp cut-off); inconclusive means no clear call, values can overlap the other calls; inactive means mostly above about 0.92.

Assay: chemical genetic growth profiling, strain panel (AID 1159580);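 further: tested at 20 µM; growth read once vehicle control cultures reached saturation at 30 °C; 1 = growth at the plate median or of vehicle wells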
Details: S. cerevisiae deletion strains, growth OD
[1] = locus YDL101C, strain DUN1, stronger effect = lower value
[2] = locus YHR030C, strain SLT2, stronger effect = lower value

O=c1ccc2ccc(O)cc2o1
normalized growth (locus YAL021C, strain ccr4, stronger effect = lower value): 1.05
normalized growth (locus YAL026C, strain drs2, stronger effect = lower value): 0.984
normalized growth (locus YAL030W, strain snc1, stronger effect = lower value): 0.999
normalized growth (locus YBL061C, strain skt5, stronger effect = lower value): 0.991
normalized growth (locus YBR009C, strain hhf1, stronger effect = lower value): 1.01
normalized growth (locus YBR023C, strain chs3, stronger effect = lower value): 1.01
normalized growth (locus YBR171W, strain sec66, stronger effect = lower value): 0.987
normalized growth (locus YBR231C, strain swc5, stronger effect = lower value): 0.976
normalized growth (locus YBR279W, strain paf1, stronger effect = lower value): 1.01
normalized growth (locus YCL011C, strain gbp2, stronger effect = lower value): 1.01
normalized growth (locus YCL016C, strain dcc1, stronger effect = lower value): 1.02
normalized growth (locus YCL069W, strain vba3, stronger effect = lower value): 0.996
normalized growth (locus YCR088W, strain abp1, stronger effect = lower value): 0.996
normalized growth (locus YDL005C, strain med2, stronger effect = lower value): 0.981
normalized growth (locus YDL040C, strain nat1, stronger effect = lower value): 0.988
normalized growth (locus YDR001C, strain nth1, stronger effect = lower value): 0.988
normalized growth (locus YDR069C, strain doa4, stronger effect = lower value): 0.993
normalized growth (locus YDR137W, strain rgp1, stronger effect = lower value): 1.02
normalized growth (locus YDR159W, strain sac3, stronger effect = lower value): 0.972
normalized growth (locus YDR195W, strain ref2): 0.942
normalized growth (locus YDR297W, strain sur2, stronger effect = lower value): 0.986
normalized growth (locus YDR334W, strain swr1, stronger effect = lower value): 0.985
normalized growth (locus YDR335W, strain msn5, stronger effect = lower value): 1
normalized growth (locus YDR392W, strain spt3, stronger effect = lower value): 0.96
normalized growth (locus YEL003W, strain gim4, stronger effect = lower value): 0.988
normalized growth (locus YEL037C, strain rad23, stronger effect = lower value): 0.985
normalized growth (locus YEL061C, strain CIN8 (second series), stronger effect = lower value): 0.989
normalized growth (locus YER015W, strain faa2, stronger effect = lower value): 1.01
normalized growth (locus YER016W, strain bim1, stronger effect = lower value): 0.996
normalized growth (locus YER111C, strain swi4, stronger effect = lower value): 0.981
normalized growth (locus YER155C, strain BEM2 (second series), stronger effect = lower value): 0.986
normalized growth (locus YFR010W, strain ubp6, stronger effect = lower value): 0.976
normalized growth (locus YGL167C, strain pmr1, stronger effect = lower value): 0.99
normalized growth (locus YGL173C, strain kem1, stronger effect = lower value): 0.988
normalized growth (locus YGL227W, strain vid30, stronger effect = lower value): 0.983
normalized growth (locus YGL240W, strain doc1, stronger effect = lower value): 0.976
normalized growth (locus YGL253W, strain hxk2, stronger effect = lower value): 0.972
normalized growth (locus YHR013C, strain ard1, stronger effect = lower value): 0.997
normalized growth (locus YHR027C, strain rpn1, stronger effect = lower value): 0.981
normalized growth (locus YHR142W, strain chs7, stronger effect = lower value): 1.01
normalized growth (locus YJL092W, strain hpr5, stronger effect = lower value): 0.994
normalized growth (locus YJL095W, strain BCK1 (second series), stronger effect = lower value): 1
normalized growth (locus YJL115W, strain asf1, stronger effect = lower value): 0.985
normalized growth (locus YJL129C, strain trk1, stronger effect = lower value): 0.972
normalized growth (locus YJL154C, strain vps35, stronger effect = lower value): 0.988
normalized growth (locus YJL164C, strain tpk1, stronger effect = lower value): 1.01
normalized growth (locus YJL166W, strain qcr8, stronger effect = lower value): 1
normalized growth (locus YKL160W, strain elf1, stronger effect = lower value): 1.01
normalized growth (locus YKR026C, strain gcn3, stronger effect = lower value): 0.991
normalized growth (locus YKR091W, strain srl3, stronger effect = lower value): 0.992
normalized growth (locus YLL001W, strain dnm1, stronger effect = lower value): 1.01
normalized growth (locus YLL026W, stronger effect = lower value): 1
normalized growth (locus YLL041C, strain sdh2, stronger effect = lower value): 0.992
normalized growth (locus YLR027C, strain aat2, stronger effect = lower value): 1.01
normalized growth (locus YLR221C, strain rsa3, stronger effect = lower value): 0.98
normalized growth (locus YLR258W, strain gsy2, stronger effect = lower value): 1.03
normalized growth (locus YLR262C, strain YPT6 (second series), stronger effect = lower value): 1.01
normalized growth (locus YLR320W, strain mms22, stronger effect = lower value): 0.975
normalized growth (locus YLR342W, strain FKS1, stronger effect = lower value): 1
normalized growth (locus YLR357W, strain rsc2, stronger effect = lower value): 0.996
normalized growth (locus YLR370C, strain arc18, stronger effect = lower value): 1
normalized growth (locus YLR384C, strain iki3, stronger effect = lower value): 0.988
normalized growth (locus YML120C, strain ndi1, stronger effect = lower value): 1.01
normalized growth (locus YMR058W, strain fet3, stronger effect = lower value): 0.99
normalized growth (locus YMR125W, strain sto1, stronger effect = lower value): 1.01
normalized growth (locus YMR129W, stronger effect = lower value): 0.993
normalized growth (locus YMR205C, strain PFK2, stronger effect = lower value): 1.02
normalized growth (locus YMR231W, strain pep5, stronger effect = lower value): 0.982
normalized growth (locus YNL071W, strain lat1, stronger effect = lower value): 1
normalized growth (locus YNL209W, strain ssb2, stronger effect = lower value): 1.01
normalized growth (locus YNL248C, strain rpa49, stronger effect = lower value): 0.999
normalized growth (locus YNL322C, strain KRE1 (second series), stronger effect = lower value): 0.996
normalized growth (locus YNR049C, strain mso1, stronger effect = lower value): 0.979
normalized growth (locus YOR001W, strain rrp6, stronger effect = lower value): 0.931
normalized growth (locus YOR070C, strain gyp1, stronger effect = lower value): 0.999
normalized growth (locus YOR080W, strain dia2, stronger effect = lower value): 0.992
normalized growth (locus YOR083W, strain WHI5, stronger effect = lower value): 1.03
normalized growth (locus YOR106W, strain vam3, stronger effect = lower value): 1.03
normalized growth (locus YOR265W, strain rbl2, stronger effect = lower value): 0.994
normalized growth (locus YOR270C, strain vph1, stronger effect = lower value): 0.985
normalized growth (locus YOR290C, strain snf2, stronger effect = lower value): 1
normalized growth (locus YPL051W, strain arl3, stronger effect = lower value): 0.997
normalized growth (locus YPL078C, strain atp4, stronger effect = lower value): 1.01
normalized growth (locus YPL106C, strain sse1, stronger effect = lower value): 1.03
normalized growth (locus YPL240C, strain hsp82, stronger effect = lower value): 0.998

Cc1noc(C)c1-c1nc(-c2cc(C(F)(F)F)cc(C(F)(F)F)c2)no1
normalized growth (locus YAL013W, strain DEP1, stronger effect = lower value): 1.02
normalized growth (locus YBR229C, strain ROT2, stronger effect = lower value): 1.01
normalized growth (locus YCL061C, strain MRC1, stronger effect = lower value): 0.992
normalized growth [1]: 1.02
normalized growth (locus YDL134C, strain PPH21, stronger effect = lower value): 1.01
normalized growth (locus YDR150W, strain NUM1, stronger effect = lower value): 0.983
normalized growth (locus YEL061C, strain CIN8, stronger effect = lower value): 1.01
normalized growth (locus YGR078C, strain PAC10, stronger effect = lower value): 1.01
normalized growth [2]: 1.03
normalized growth (locus YHR087W, strain rtc3, stronger effect = lower value): 1
normalized growth (locus YJL187C, strain SWE1, stronger effect = lower value): 1
normalized growth (locus YJR043C, strain POL32, stronger effect = lower value): 1
normalized growth (locus YJR075W, strain HOC1, stronger effect = lower value): 0.999
normalized growth (locus YLR039C, strain RIC1, stronger effect = lower value): 1.06
normalized growth (locus YLR058C, strain SHM2 (second series), stronger effect = lower value): 0.993
normalized growth (locus YLR085C, strain ARP6, stronger effect = lower value): 1.03
normalized growth (locus YLR262C, strain YPT6, stronger effect = lower value): 1.03
normalized growth (locus YML094W, strain GIM5, stronger effect = lower value): 1.07
normalized growth (locus YMR219W, strain ESC1, stronger effect = lower value): 0.998
normalized growth (locus YMR263W, strain SAP30, stronger effect = lower value): 0.981
normalized growth (locus YMR307W, strain GAS1, stronger effect = lower value): 0.99
normalized growth (locus YNL128W, strain TEP1, stronger effect = lower value): 1.02
normalized growth (locus YNL153C, strain GIM3, stronger effect = lower value): 1
normalized growth (locus YNL298W, strain CLA4 (second series), stronger effect = lower value): 1
normalized growth (locus YNL322C, strain KRE1, stronger effect = lower value): 1.01
normalized growth (locus YNR030W, strain Alg12, stronger effect = lower value): 1.03
normalized growth (locus YPL055C, strain LGE1, stronger effect = lower value): 1.05
normalized growth (locus YPL241C, strain CIN2, stronger effect = lower value): 1.01
normalized growth (locus YPR135W, strain CTF4, stronger effect = lower value): 1.07

Clc1cc(Cl)cc(-c2nc(SCc3ccc(Cl)cc3Cl)n[nH]2)c1
normalized growth (locus YAR019C, strain CDC15, stronger effect = lower value): 0.991
normalized growth (locus YBL105C, strain PKC1, stronger effect = lower value): 0.99
normalized growth (locus YBR135W, strain CKS1, stronger effect = lower value): 0.982
normalized growth (locus YBR136W, strain MEC1, stronger effect = lower value): 0.998
normalized growth (locus YBR160W, strain CDC28, stronger effect = lower value): 0.991
normalized growth (locus YDL017W, strain CDC7, stronger effect = lower value): 0.987
normalized growth (locus YDL028C, strain MPS1, stronger effect = lower value): 0.995
normalized growth [1]: 1
normalized growth (locus YDL108W, strain KIN28, stronger effect = lower value): 0.986
normalized growth (locus YDL132W, strain cdc53, stronger effect = lower value): 0.981
normalized growth (locus YDL214C, strain PRR2, stronger effect = lower value): 0.913
normalized growth (locus YDR052C, strain DBF4, stronger effect = lower value): 0.998
normalized growth (locus YDR054C, strain cdc34, stronger effect = lower value): 0.984
normalized growth (locus YDR226W, strain ADK1, stronger effect = lower value): 0.992
normalized growth (locus YDR477W, strain SNF1, stronger effect = lower value): 0.938
normalized growth (locus YER123W, strain YCK3, stronger effect = lower value): 0.908
normalized growth (locus YER133W, strain GLC7, stronger effect = lower value): 0.968
normalized growth (locus YFL009W, strain cdc4, stronger effect = lower value): 0.981
normalized growth (locus YFL029C, strain CAK1, stronger effect = lower value): 0.995
normalized growth (locus YFR003C, strain YPI1, stronger effect = lower value): 0.995
normalized growth (locus YFR019W, strain FAB1, stronger effect = lower value): 0.901
normalized growth (locus YFR028C, strain CDC14, stronger effect = lower value): 1
normalized growth (locus YGR040W, strain KSS1, stronger effect = lower value): 0.964
normalized growth (locus YGR052W, strain FMP48, stronger effect = lower value): 0.937
normalized growth (locus YGR092W, strain DBF2, stronger effect = lower value): 0.839
normalized growth [2]: 0.356 (active)
normalized growth (locus YHR079C, strain IRE1, stronger effect = lower value): 0.845
normalized growth (locus YHR082C, strain KSP1, stronger effect = lower value): 0.911
normalized growth (locus YHR205W, strain SCH9, stronger effect = lower value): 0.829
normalized growth (locus YIL147C, strain SLN1, stronger effect = lower value): 0.992
normalized growth (locus YJL095W, strain BCK1, stronger effect = lower value): 0.81
normalized growth (locus YJL128C, strain PBS2, stronger effect = lower value): 0.964
normalized growth (locus YJL157C, strain FAR1, stronger effect = lower value): 0.942
normalized growth (locus YJR016C, strain ILV3, stronger effect = lower value): 0.987
normalized growth (locus YJR066W, strain TOR1 (second series), stronger effect = lower value): 0.98
normalized growth (locus YJR066W, strain TOR1, stronger effect = lower value): 0.893
normalized growth (locus YKL048C, strain ELM1, stronger effect = lower value): 0.964
normalized growth (locus YKL067W, strain YNK1, stronger effect = lower value): 0.882
normalized growth (locus YKL101W, strain HSL1, stronger effect = lower value): 0.891
normalized growth (locus YKL193C, strain SDS22, stronger effect = lower value): 0.985
normalized growth (locus YKL203C, strain TOR2, stronger effect = lower value): 1.05
normalized growth (locus YLR113W, strain HOG1, stronger effect = lower value): 0.772 (active)
normalized growth (locus YLR133W, strain CKI1, stronger effect = lower value): 0.924
normalized growth (locus YLR403W, strain SFP1, stronger effect = lower value): 0.963
normalized growth (locus YML070W, strain DAK1, stronger effect = lower value): 0.92
normalized growth (locus YMR001C, strain CDC5, stronger effect = lower value): 0.988
normalized growth (locus YMR205C, strain PFK2 (second series), stronger effect = lower value): 0.927
normalized growth (locus YMR277W, strain FCP1, stronger effect = lower value): 0.983
normalized growth (locus YNL006W, strain LST8, stronger effect = lower value): 0.965
normalized growth (locus YNL020C, strain ARK1, stronger effect = lower value): 0.914
normalized growth (locus YNL161W, strain CBK1, stronger effect = lower value): 0.991
normalized growth (locus YNL183C, strain NPR1, stronger effect = lower value): 0.916
normalized growth (locus YNL207W, strain RIO2, stronger effect = lower value): 0.983
normalized growth (locus YNL222W, strain SSU72, stronger effect = lower value): 0.987
normalized growth (locus YNL307C, strain MCK1 (second series), stronger effect = lower value): 0.864
normalized growth (locus YOL078W, strain AVO1, stronger effect = lower value): 0.985
normalized growth (locus YOL136C, strain PFK27, stronger effect = lower value): 0.893
normalized growth (locus YOR061W, strain CKA2, stronger effect = lower value): 0.756
normalized growth (locus YOR119C, strain RIO1, stronger effect = lower value): 0.956
normalized growth (locus YOR231W, strain MKK1, stronger effect = lower value): 0.873
normalized growth (locus YOR329C, strain SCD5, stronger effect = lower value): 0.986
normalized growth (locus YPL031C, strain PHO85, stronger effect = lower value): 0.927
normalized growth (locus YPL153C, strain RAD53, stronger effect = lower value): 0.889
normalized growth (locus YPL204W, strain HRR25, stronger effect = lower value): 0.915
normalized growth (locus YPL209C, strain IPL1, stronger effect = lower value): 0.985
normalized growth (locus YPL256C, strain CLN2, stronger effect = lower value): 0.835 (active)
normalized growth (locus YPR025C, strain CCL1, stronger effect = lower value): 0.98
normalized growth (locus YPR106W, strain ISR1, stronger effect = lower value): 0.981
normalized growth (locus YPR111W, strain DBF20, stronger effect = lower value): 0.948
normalized growth (strain NNK1, stronger effect = lower value): 0.981
normalized growth (strain TSCII, stronger effect = lower value): 0.993
